TGFb SMAD3 inh – qHTS for Inhibitors of TGF-b | 410,000 compounds, 1.2% hits | HepG2 CAGA-GFP TGF-b/SMAD3 reporter, GFP fluorescence, 18 h; TGF-beta stimulated, 500 pg/mL final | AID 588855, 2011 | Potency, µM (highest dose often 46.1 µM), for the others: at the top dose activity, negative = inhibition, hits mostly inhibitors; also: % is scaled to controls: 0 for no effect and ±100 for the full control effect; nearly all actives have a fitted effect of over 65% in size
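Inhibition was scored as loss of TGF-beta-induced (500 pg/mL final, 18 hours, 37 degrees C) GFP in HEPG2 cells carrying a CAGA-GFP reporter, in DMEM with 1% FBS. Well GFP was summed per cell; Activity was normalised to unstimulated and stimulated DMSO wells, then concentration-response fitting.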
DT40 TDP1 no CPT – qHTS for Inhibitors of human tyrosyl-DNA phosphodiesterase 1 (TDP1): qHTS in cells in absence of CPT; DT40 Tdp1-/- hTDP1 cells, no CPT, ATP luminescence, 48 h; 420,000 compounds, 15% hits; Potency, µM (highest dose often 46.2 µM), without a hit: at the top dose activity change, negative = growth inhibition, most hits filed as inhibitors; also: % is scaled to controls: 0 for no effect and ±100 for the full control effect; nearly all actives have a fitted effect of over 55% in size
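Readout: luminescence from CellTiter-Glo after 30 min in the dark at RT. Cells: DT40 Tdp1-/- with stable hTDP1, 400/well. Exposure: compounds alone, ≥48 hr, 37 °C.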
HepG2 viability – qHTS for Inhibitors of TGF-b: Cytotox Counterscreen; 410,000 compounds, 0.76% hits; Potency, µM (highest dose often 46.1 µM), without a hit: at the highest dose activity change, negative = cytotoxicity, most hits filed as cytotoxic; HepG2 CAGA-GFP viability, ATP luminescence, 18 h
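HepG2 CAGA-GFP cells (1000/well, DMEM with 1% FBS) received compound, then TGF-beta at 500 pg/mL final, and were incubated 18 hours at 37 degrees C. Viability was read by CellTiter-Glo luminescence. Media-only wells were set as complete cell-killing and DMSO as no toxicity.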
HT1080NT lethal – qHTS for induction of synthetic lethality in tumor cells producing 2HG: qHTS for the HT-1080-NT fibrosarcoma cell line | HT-1080-NT fibrosarcoma viability, CellTiter-Glo ATP luminescence, 48 h | Potency, µM (highest dose often 46.1 µM), for the others: top-dose activity, negative = less viability, actives largely listed as cytotoxic | 360,000 compounds, 1.6% hits | AID 686970, 2013;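 also: NT is the 2HG producing partner of a matched IDH1 knockdown line; 0% = DMSO-treated cells and -100% = media-only wells without cells; nearly all actives have a fitted effect of over 55% in size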
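750 cells/well, RPMI + 5% FBS; 2 h settle, compound pin-transfer, 48 h at 37 degrees C. CellTiter-Glo 10 min RT, luminescence. Normalized to DMSO and media-only wells.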
HT1080 IDH1KD tx – qHTS for induction of synthetic lethality in tumor cells producing 2HG: qHTS for the HT-1080-IDH1KD cell line; HT-1080 IDH1 knockdown viability, ATP luminescence, 48 h; Potency, µM (top dose mostly 46.1 µM), for the others: at the highest dose activity, negative = toxicity, hits mostly cytotoxic; 360,000 compounds, 2% hits; AID 686971, 2013;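 also: 0% = DMSO wells and -100% = cell-free medium wells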
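Luminescent ATP read-out (CellTiter-Glo, 10 min at room temperature) after 48 h compound exposure at 37 °C gave viability of IDH1-knockdown HT-1080 cells. Activity was normalised to DMSO and cell-free wells, then fitted as concentration-response curves.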
TDP1 cell CPT – qHTS for Inhibitors of human tyrosyl-DNA phosphodiesterase 1 (TDP1): qHTS in cells in presence of CPT. chicken DT40 Tdp1-/-;hTDP1 cells + 20 nM CPT, ATP luminescence, 48 h. Potency, µM (series often up to 46.2 µM), for inactives: at the top dose activity change, negative = growth inhibition, hits mostly inhibitors. 420,000 compounds, 12% hits; also: % is scaled to controls: 0 for no effect and ±100 for the full control effect; nearly all actives have a fitted effect of over 55% in size
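Chicken DT40 Tdp1-/- cells stably complemented with human TDP1 were seeded at 400 cells/well in medium containing 20 nM camptothecin, exposed to pin-transferred compounds, and grown at 37 °C for at least 48 hr. Viability was read as ATP luminescence.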
The depositor's hits bear a star; [ ] = another dose, or the depositor's remark. Sampled rows, rich in hits. Any-hit rate of the full collection: about 17%. Calls follow the shape of the dose curve; as a rule, active = well fitted curve in the direction sought with a large enough effect; inconclusive = small, poorly fitted or top-dose-only effect, or another doubt; inactive = no such curve, though single readings can be large; an effect the other way counts as inactive or inconclusive. Potency is read from the fitted curve at half-maximal effect.

`O=C(c1ccc(-c2nnc(Nc3cccc(Cl)c3)c3ccccc23)cc1)N1C[C@H]2C[C@H](C1)c1cccc(=O)n1C2` gave TGFb SMAD3 inh 0%, DT40 TDP1 no CPT 16µM*, HepG2 viability 3%, HT1080NT lethal inconclusive, HT1080 IDH1KD tx inconclusive and TDP1 cell CPT inconclusive.
CC(C)Cn1c(N)c(C(=O)COC(=O)CCc2nc3ccccc3s2)c(=O)n(C)c1=O was read as TGFb SMAD3 inh -6%, DT40 TDP1 no CPT 15µM*, HepG2 viability -11%, HT1080NT lethal -20%, HT1080 IDH1KD tx -19% and TDP1 cell CPT inconclusive.
For CC(=O)c1ccc[n+](CC(=O)c2ccc(F)cc2)c1 the results were TGFb SMAD3 inh -28%, DT40 TDP1 no CPT -1%, HepG2 viability 1% and TDP1 cell CPT -8%.
For CC(=O)Nc1ccc(S(=O)(=O)N(C)Cc2cnn(C)c2)cc1 the results were TGFb SMAD3 inh 10%, DT40 TDP1 no CPT 16µM*, HepG2 viability 7%, HT1080NT lethal -8%, HT1080 IDH1KD tx 0% and TDP1 cell CPT -29%.
Screening CCOC(=O)c1ccc(NC(=O)c2cc(=O)c3cc(CC)ccc3o2)cc1 returned TGFb SMAD3 inh -8%, DT40 TDP1 no CPT -15%, HepG2 viability 3% and TDP1 cell CPT 0%.
For O=c1c2ccccc2nc(SCc2ccc([N+](=O)[O-])cc2)n1CCCO the results were TGFb SMAD3 inh -17%, DT40 TDP1 no CPT 6.5µM*, HepG2 viability 0%, HT1080NT lethal inconclusive, HT1080 IDH1KD tx inconclusive and TDP1 cell CPT 10µM*.
`Cc1ccc(CSc2nc3ccccc3c(=O)n2CCCC(=O)NCc2ccco2)cc1` gave TGFb SMAD3 inh 28%, DT40 TDP1 no CPT 12µM*, HepG2 viability -3%, HT1080NT lethal 15%, HT1080 IDH1KD tx inconclusive and TDP1 cell CPT inconclusive.
For C=CCN1C(=O)CS/C1=N\S(=O)(=O)c1ccc(Cl)cc1 the results were TGFb SMAD3 inh -3%, DT40 TDP1 no CPT inconclusive, HepG2 viability 4%, HT1080NT lethal 14%, HT1080 IDH1KD tx 3% and TDP1 cell CPT -2%.
`Cc1ccc(-c2ccc(C(=O)Nc3cccc(F)c3)o2)c2ccccc12` gave TGFb SMAD3 inh inconclusive, DT40 TDP1 no CPT 21µM*, HepG2 viability -19%, HT1080NT lethal 0%, HT1080 IDH1KD tx -6% and TDP1 cell CPT inconclusive.
`COc1ccc(C(=O)Nc2nc(-c3nnn(-c4ccc(F)cc4F)c3C)ns2)cc1` gave TGFb SMAD3 inh inconclusive, DT40 TDP1 no CPT 13µM*, HepG2 viability -36% and TDP1 cell CPT 15µM*.
For CCCCCNC(=O)Cc1ccc(S(=O)(=O)N2CCOCC2)s1 the results were TGFb SMAD3 inh 1%, DT40 TDP1 no CPT -5%, HepG2 viability 4%, HT1080NT lethal -1%, HT1080 IDH1KD tx 0% and TDP1 cell CPT 12%.
`COc1cccc(-c2nn3c(-c4ccccn4)nnc3s2)c1` gave TGFb SMAD3 inh -4%, DT40 TDP1 no CPT inconclusive, HepG2 viability -8%, HT1080NT lethal 11%, HT1080 IDH1KD tx 7% and TDP1 cell CPT inconclusive.
`Cc1ccc(OCCC(=O)OCC(=O)c2c(N)n(CC(C)C)c(=O)n(C)c2=O)cc1` gave TGFb SMAD3 inh 8%, DT40 TDP1 no CPT inconclusive, HepG2 viability -6%, HT1080NT lethal -5%, HT1080 IDH1KD tx -2% and TDP1 cell CPT inconclusive.
For COc1ccc(OC)c2c(/C=C/c3c(C)[nH]c4ccccc34)ccnc12 the results were TGFb SMAD3 inh inconclusive, DT40 TDP1 no CPT 11µM*, HepG2 viability -96% and TDP1 cell CPT 10µM*.
COc1ccc(OC)c2[nH]c(=O)c(CCNC(=O)c3cc4ccccc4o3)cc12 was read as TGFb SMAD3 inh 3%, DT40 TDP1 no CPT inconclusive, HepG2 viability 0%, HT1080NT lethal 0%, HT1080 IDH1KD tx 3% and TDP1 cell CPT 15µM*.
CCOC(=O)[C@]12CCC=C1N(CCC1=CCCCC1)C(=O)[C@H](CC(=O)N1CCN(C(=O)C3CC3)CC1)C2 was read as DT40 TDP1 no CPT -20%, HT1080NT lethal 11%, HT1080 IDH1KD tx 17% and TDP1 cell CPT -29%.
Screening COc1ccc(-c2csc(C(NC(C)=O)c3ccccc3)n2)cn1 (stereo not drawn) returned TGFb SMAD3 inh 0%, DT40 TDP1 no CPT 6%, HepG2 viability -5%, HT1080NT lethal 7%, HT1080 IDH1KD tx 0% and TDP1 cell CPT 10%.
`Fc1cccc(-c2nc(-c3ccncc3)no2)c1` gave TGFb SMAD3 inh inconclusive, DT40 TDP1 no CPT -8%, HepG2 viability -2% and TDP1 cell CPT 19%.
COc1ccccc1C#CC1=CC(=O)C[C@H](c2ccc(F)cc2)C1 was read as TGFb SMAD3 inh inconclusive, DT40 TDP1 no CPT 16µM*, HepG2 viability -43%, HT1080NT lethal inconclusive, HT1080 IDH1KD tx -23% and TDP1 cell CPT 15µM*.
For CC(=O)c1ccc(N2CCN(C(=O)CCS(=O)(=O)c3ccc4c(c3)NC(=O)CS4)CC2)cc1 the results were TGFb SMAD3 inh 0%, DT40 TDP1 no CPT inconclusive, HepG2 viability -2%, HT1080NT lethal -4%, HT1080 IDH1KD tx -17% and TDP1 cell CPT 18µM*.
COc1cc(=O)n2c(c1C(=O)NCc1ccco1)CCN(Cc1cccc(Cl)c1)CC2 was read as DT40 TDP1 no CPT -26% and TDP1 cell CPT 14%[9.04 µM].
O=[N+]([O-])c1ccc(Nc2cccc3c2[nH]c2c(-c4ccccc4)nccc23)c([N+](=O)[O-])c1 was read as TGFb SMAD3 inh -7%, DT40 TDP1 no CPT inconclusive, HepG2 viability -34%, HT1080NT lethal 5%, HT1080 IDH1KD tx 8% and TDP1 cell CPT inconclusive.
Screening COc1nc(C)cc(C)c1S(=O)(=O)c1ccccc1C returned TGFb SMAD3 inh 19%, DT40 TDP1 no CPT 0%, HepG2 viability -3%, HT1080NT lethal -13%, HT1080 IDH1KD tx -12% and TDP1 cell CPT -2%.

Screening results deposited in PubChem BioAssay by National Center for Advancing Translational Sciences (NCATS).
